Measured values published in PubChem BioAssay (Tox21).
Records with an inconclusive call do not appear. Entries that show only a call come without a potency. Some compounds were tested as several samples or in several runs, with calls that do not always agree. Calls of active or inactive are those of the source. Unless noted, calls come from the whole dose curve.

What was measured:
[1] = biological target: Acetylcholinesterase (Homo sapiens) (UniProt P22303); test: Acetylcholinesterase (AChE) small molecule antagonists: colormetric cell-based qHTS assay (AID 1347395); note: nearly all actives have a fitted effect of over 30% in size; note: potency is the fitted concentration of half-maximal effect
Outline: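 Colorimetric read-out: DTNB detects thiocholine released when cellular AChE in SH-SY5Y cells hydrolyses acetylthiocholine. Cells attached overnight, received compound for 30 min at 37 C, then substrate mix for 90 min at 37 C.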

[2] = biological target: Acetylcholinesterase (Homo sapiens) (UniProt P22303); test: Acetylcholinesterase (AChE) small molecule antagonists: enzyme-based qHTS assay (AID 1347397); settings: Potency: AChE enzyme activity inhibition; outcome: AChE enzyme activity inhibition; note: nearly all actives have a fitted effect of over 55% in size; note: potency is the fitted concentration of half-maximal effect
Outline: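 Recombinant human AChE, dispensed at 50 mU/mL, was preincubated with Tox21 10K compounds or DMSO vehicle for 30 min at room temperature. DTNB plus acetylthiocholine was then added, and thiocholine was measured colorimetrically after a further 10 min.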

[3] = biological target: Acetylcholinesterase (Homo sapiens) (UniProt P22303); test: Acetylcholinesterase (AChE) small molecule antagonists: fluorescence cell-based qHTS assay (AID 1347398); settings: Potency: AChE activity; outcome: AChE activity; note: nearly all actives have a fitted effect of over 50% in size; note: potency is the fitted concentration of half-maximal effect
Outline: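 Human SH-SY5Y cells were plated overnight at 37 C, exposed to compound for 30 min at 37 C, 5% CO2, then given acetylthiocholine plus Thiolite Green for 40 min at room temperature; thiocholine fluorescence (Ex/Em 490/520 nm) reports endogenous AChE activity.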

[4] = biological target: Acetylcholinesterase (Homo sapiens) (UniProt P22303); test: Acetylcholinesterase (AChE) small molecule antagonists: enzyme-based qHTS assay with human liver microsomes (AID 1347399); settings: Potency: qHTS inhibition; outcome: qHTS inhibition; note: nearly all actives have a fitted effect of over 60% in size
Outline: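 Recombinant human AChE (50 mU/mL in the enzyme mix) and human liver microsomes (0.25 mg/mL final) were preincubated with compound and NADPH (0.25 mg/mL final) for 30 min at 37 C. Acetylthiocholine/DTNB was then added; thiocholine was read colorimetrically after 10 min at room temperature.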

Aromatase (Homo sapiens) = Aromatase (Homo sapiens) (UniProt P11511); test: qHTS assay to identify aromatase inhibitors (AID 743083; active = well fitted inhibition curve with a large enough effect in the repeat runs; note: potency is the fitted concentration of half-maximal effect; nearly all actives have a fitted effect of over 55% in size)
Chain of Aromatase (Homo sapiens) (P11511 whole entry, looked up): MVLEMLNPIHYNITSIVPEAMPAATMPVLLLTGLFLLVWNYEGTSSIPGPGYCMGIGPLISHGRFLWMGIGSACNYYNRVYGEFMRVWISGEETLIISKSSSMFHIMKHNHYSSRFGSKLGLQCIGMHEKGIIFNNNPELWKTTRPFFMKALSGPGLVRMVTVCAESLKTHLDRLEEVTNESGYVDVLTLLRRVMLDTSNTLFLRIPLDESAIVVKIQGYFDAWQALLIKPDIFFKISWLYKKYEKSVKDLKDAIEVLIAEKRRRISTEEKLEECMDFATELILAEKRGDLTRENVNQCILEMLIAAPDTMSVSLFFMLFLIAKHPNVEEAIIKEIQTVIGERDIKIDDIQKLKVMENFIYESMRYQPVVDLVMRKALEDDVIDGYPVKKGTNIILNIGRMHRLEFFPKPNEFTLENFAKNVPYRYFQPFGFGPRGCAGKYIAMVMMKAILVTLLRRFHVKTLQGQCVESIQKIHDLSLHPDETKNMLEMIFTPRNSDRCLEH

Chain of Acetylcholinesterase (Homo sapiens) (P22303 whole entry, looked up): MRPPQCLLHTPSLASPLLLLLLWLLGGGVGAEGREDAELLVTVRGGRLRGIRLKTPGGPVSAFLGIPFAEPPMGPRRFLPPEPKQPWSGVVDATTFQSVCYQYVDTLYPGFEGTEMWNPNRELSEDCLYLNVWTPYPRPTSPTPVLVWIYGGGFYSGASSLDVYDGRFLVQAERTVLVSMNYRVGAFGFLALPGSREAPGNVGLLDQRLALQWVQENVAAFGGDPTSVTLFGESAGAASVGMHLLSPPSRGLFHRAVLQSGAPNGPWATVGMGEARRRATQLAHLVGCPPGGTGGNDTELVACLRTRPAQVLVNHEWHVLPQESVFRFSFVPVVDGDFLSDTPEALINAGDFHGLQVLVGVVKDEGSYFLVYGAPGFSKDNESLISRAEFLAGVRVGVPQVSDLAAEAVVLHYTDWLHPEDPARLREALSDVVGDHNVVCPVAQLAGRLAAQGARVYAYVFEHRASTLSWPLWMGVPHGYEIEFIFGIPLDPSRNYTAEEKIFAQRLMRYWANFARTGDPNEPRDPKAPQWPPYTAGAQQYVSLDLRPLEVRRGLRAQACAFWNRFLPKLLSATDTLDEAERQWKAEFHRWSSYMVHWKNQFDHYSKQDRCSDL

Compound: CC(C)C[C@H](NC(=O)[C@H](Cc1ccccc1)NC(=O)c1cnccn1)B(O)O
- Potency [1]: inactive
- Potency [2]: inactive
- Potency [3]: inactive
- Potency [4]: inactive

Compound: O=C(OCC1CCC2OC2C1)C1CCC2OC2C1 (configuration not stated)
- Potency [1]: inactive
- Potency [2]: inactive
- Potency [3]: inactive
- Potency [4]: inactive

Compound: CC(C)=CCC[C@@](C)(O)[C@H]1CC=C(C)CC1
- Potency [1]: inactive
- Potency [2]: inactive
- Potency [3]: inactive
- Potency [4]: inactive

Compound: COc1cc2ncnc(Nc3cccc(Cl)c3)c2cc1OC
- activity, negative = inhibition [1]: 5.54% [at 23.6 µM] (inactive)
- activity change, negative = inhibition [2]: -0.138% [at 23.6 µM] (inactive)
- activity change, negative = inhibition [3]: 1.23% [at 23.8 µM] (inactive)
- activity change, negative = inhibition [4]: 1.05% [at 23.6 µM] (inactive)

Compound: C=CCCC(=O)/C=C/C1C(C)=CCCC1(C)C (configuration not stated)
- Potency [1]: inactive
- Potency [2]: inactive
- Potency [3]: inactive
- Potency [4]: inactive

Compound: O=C1CCCCCCCCCCC1
- Potency [1]: inactive
- Potency [2]: inactive
- Potency [3]: inactive
- Potency [4]: inactive

Compound: CCOC(=O)C(C#N)=C(c1ccccc1)c1ccccc1
- Potency [1]: inactive
- Potency [2]: inactive
- Potency [3]: inactive
- Potency [4]: inactive

Compound: O=C(c1cc(O)c(O)c(O)c1)c1ccc(O)c(O)c1O
- Potency [1]: inactive
- Potency [2]: inactive
- Potency [3]: inactive
- Potency [4]: inactive

Compound: CCCc1nc(C)c2c(=O)[nH]c(-c3cc(S(=O)(=O)N4CCN(CC)CC4)ccc3OCC)nn12
- Potency [1]: inactive
- Potency [2]: inactive
- Potency [3]: inactive
- Potency [4]: inactive

Compound: O=C(Oc1ccccc1)c1ccc2ccccc2c1O
- Potency [1]: inactive
- Potency [2]: inactive
- Potency [3]: inactive
- Potency [4]: inactive

Compound: Cc1cccc(O)c1
- Potency [1]: inactive
- Potency [2]: inactive
- Potency [3]: inactive
- Potency [4]: inactive

Compound: CCOC(=O)n1ccn(C)c1=S
- Potency [1]: inactive
- Potency [2]: inactive
- Potency [3]: inactive
- Potency [4]: inactive

Compound: O=C1c2ccccc2C(=O)C1c1ccccc1
- Potency [1]: inactive
- Potency [2]: inactive
- Potency [3]: inactive
- Potency [4]: inactive

Compound: CC(C(=O)O)c1ccc2c(c1)CC(=O)c1ccccc1S2 (configuration not stated)
- Potency [1]: inactive
- Potency [2]: inactive
- Potency [3]: inactive
- Potency [4]: inactive

Compound: CCC(=O)c1ccc(O)cc1
- Potency [1]: inactive
- Potency [2]: inactive
- Potency [3]: inactive
- Potency [4]: inactive

Compound: C=C(C)C(=O)OCCOCCOCCOCCOC(=O)C(=C)C
- Potency [1]: inactive
- Potency [2]: inactive
- Potency [3]: inactive
- Potency [4]: inactive

Compound: CC(C)NCC(O)COc1ccc(COCCOC(C)C)cc1 (configuration not stated)
- Potency [1]: inactive
- Potency [2]: inactive
- Potency [3]: inactive
- Potency [4]: inactive

Compound: CCC[C@H](N[C@@H](C)C(=O)N1[C@H](C(=O)O)C[C@@H]2CCCC[C@@H]21)C(=O)OCC
- Potency [1]: inactive
- Potency [2]: inactive
- Potency [3]: inactive
- Potency [4]: inactive

Compound: COC(=O)CCCC(=O)OC
- Potency [1]: inactive
- Potency [2]: inactive
- Potency [3]: inactive
- Potency [4]: inactive

Compound: C/C=C(\C)C(C)=O
- Potency [1]: inactive
- Potency [2]: inactive
- Potency [3]: inactive
- Potency [4]: inactive

Compound: CCCCCCCCCCCCCCCCCCOCC(O)CO (configuration not stated)
- Potency [1]: inactive
- Potency [2]: inactive
- Potency [3]: inactive
- Potency [4]: inactive

Compound: c1ccc(Sc2ccccc2)cc1
- Potency [1]: inactive
- Potency [2]: inactive
- Potency [3]: inactive
- Potency [4]: inactive

Compound: O=[N+]([O-])c1ccc2c(c1)Cc1ccccc1-2
- Potency [1]: inactive
- Potency [2]: inactive
- Potency [3]: 39.9 µM (active) and inactive
- Potency [4]: inactive

Compound: CSc1ccc(/C=C2/C(C)=C(CC(=O)O)c3cc(F)ccc32)cc1
- Potency [1]: inactive
- Potency [2]: inactive
- Potency [3]: inactive
- Potency [4]: inactive

Compound: CCCCOC(=O)CC#N
- Potency [1]: inactive
- Potency [2]: inactive
- Potency [3]: inactive
- Potency [4]: inactive

Compound: C/C(Cl)=C/CCl
- Potency [1]: inactive
- Potency [2]: inactive
- Potency [3]: inactive
- Potency [4]: inactive

Compound: CCCCCCCCCCCO
- Potency [1]: inactive
- Potency [2]: inactive
- Potency [3]: inactive
- Potency [4]: inactive

Compound: C=CC(C)(C)C
- Potency [1]: inactive
- Potency [2]: inactive
- Potency [3]: inactive
- Potency [4]: inactive

Compound: CCC(C)Nc1ccc(NC(C)CC)cc1 (configuration not stated)
- Potency [1]: inactive
- Potency [2]: inactive
- Potency [3]: 40.7 µM (active)
- Potency [4]: inactive

Compound: CC(C)(c1ccccc1)c1ccc(Nc2ccc(C(C)(C)c3ccccc3)cc2)cc1
- Potency [1]: inactive
- Potency [2]: inactive
- Potency [3]: inactive
- Potency [4]: inactive

Compound: OCC(O)[C@@H](O)[C@H](O)[C@H](O)CO[C@H]1O[C@H](CO)[C@@H](O)[C@H](O)[C@H]1O (some centres not stated)
- Potency [1]: inactive
- Potency [2]: inactive
- Potency [3]: inactive
- Potency [4]: inactive

Compound: COCC(C)N (configuration not stated)
- Potency [1]: inactive
- Potency [2]: inactive
- Potency [3]: inactive
- Potency [4]: inactive

Compound: CN1C(CCl)Nc2cc(Cl)c(S(N)(=O)=O)cc2S1(=O)=O (configuration not stated)
- Potency [1]: inactive
- Potency [2]: inactive
- Potency [3]: inactive
- Potency [4]: inactive

Compound: CCOC(=O)OCC
- Potency [1]: inactive
- Potency [2]: inactive
- Potency [3]: inactive
- Potency [4]: inactive

Compound: Cc1cc(CCCOc2c(C)cc(-c3noc(C(F)(F)F)n3)cc2C)on1
- Potency [1]: inactive
- Potency [2]: inactive
- Potency [3]: inactive
- Potency [4]: inactive

Compound: N[C@H](Cc1c[nH]c2ccccc12)C(=O)O
- Potency [1]: inactive
- Potency [2]: inactive
- Potency [3]: inactive
- Potency [4]: inactive

Compound: C1CC(COCC2CO2)CCC1COCC1CO1 (configuration not stated)
- Potency [1]: inactive
- Potency [2]: inactive
- Potency [3]: inactive
- Potency [4]: inactive

Compound: C=Cc1ccccc1C=C
- Potency [1]: inactive
- Potency [2]: inactive
- Potency [4]: inactive

Compound: C=C(C#N)C(=O)OCC
- Potency [1]: inactive
- Potency [2]: inactive
- Potency [3]: inactive
- Potency [4]: inactive

Compound: CC(C)(c1ccc(O)cc1)c1ccc(O)cc1
- Potency [1]: inactive
- Potency [2]: inactive
- Potency [3]: inactive
- Potency [4]: inactive

Compound: NC(=O)c1ccc([N+](=O)[O-])cc1Cl
- Potency [1]: inactive
- Potency [2]: inactive
- Potency [3]: inactive
- Potency [4]: inactive

Compound: c1cc(C(c2ccc(OCC3CO3)cc2)C(c2ccc(OCC3CO3)cc2)c2ccc(OCC3CO3)cc2)ccc1OCC1CO1 (configuration not stated)
- Potency [1]: inactive
- Potency [2]: inactive
- Potency [3]: inactive
- Potency [4]: inactive

Compound: Cc1ccc(S(=O)(=O)O)c(C)c1
- Potency [1]: inactive
- Potency [2]: inactive
- Potency [3]: inactive
- Potency [4]: inactive

Compound: CN1CCC(OC(c2ccccc2)c2ccccc2)CC1
- Potency [1]: inactive
- Potency [2]: inactive
- Potency [3]: inactive
- Potency [4]: inactive

Compound: Cc1ncc[nH]1
- Potency [1]: inactive
- Potency [2]: inactive
- Potency [3]: inactive
- Potency [4]: inactive

Compound: NS(=O)(=O)c1cc2c(cc1Cl)CN(C1CCCCC1)C2=O
- Potency [1]: inactive
- Potency [2]: inactive
- Potency [3]: inactive
- Potency [4]: inactive

Compound: COC(=O)c1ccc(C)cc1C1=NC(C)(C(C)C)C(=O)N1 (configuration not stated)
- Potency [1]: inactive
- Potency [2]: inactive
- Potency [4]: inactive

Compound: CCc1nn(C2CCCCC2)c2cc(C3(C#N)CCC(C(=O)O)CC3)ccc12 (configuration not stated)
- Potency [1]: inactive
- Potency [2]: inactive
- Potency [4]: inactive

Compound: O=S(=O)(O)c1cccc(S(=O)(=O)O)c1
- Potency [1]: inactive
- Potency [2]: inactive
- Potency [3]: inactive
- Potency [4]: inactive

Compound: Oc1ccc(CCNCCCCCCNCCc2ccccc2)cc1O
- Potency [1]: 7.76 µM (active)
- Potency [2]: 27.5 µM (active)
- Potency [3]: 13.8 µM (active)
- Potency [4]: inactive

Compound: C=C1C[C@H]2[C@@H]3C=C(C)C4=CC(=O)CC[C@]4(C)[C@H]3CC[C@]2(C)[C@@]1(OC(C)=O)C(C)=O
- Potency [1]: inactive
- Potency [2]: inactive
- Potency [3]: inactive
- Potency [4]: inactive

Compound: CC(C)(C)c1ccc(CCC=O)cc1
- Potency [1]: inactive
- Potency [2]: inactive
- Potency [3]: inactive
- Potency [4]: inactive

Compound: COC(=O)CCCCCCCC(=O)OC
- Potency [1]: inactive
- Potency [2]: inactive
- Potency [4]: inactive

Compound: O=C1c2ccccc2C(=O)N1SC1CCCCC1
- Potency (Aromatase (Homo sapiens)): 30.6 µM (active)
- Potency [1]: 39.9 µM (active) and inactive
- Potency [2]: 31.7 µM (active) and inactive
- Potency [3]: 22.4 µM (active) and inactive
